Measurements reported in PubChem BioAssay AID1159580 (chemical genetic matrix, 2015).
Values joined by “and” are separate entries in the source; they are usually repeats but may differ in a detail not shown here. Equal entries are not always repeated. In all, about 5,500 compounds went through this assay and about 2,000 (36%) were called active. Not shown: some 18% with an inconclusive outcome. Cut-off read from the data, not from the text of the source: active = normalized growth mostly below about 0.91 (no sharp cut-off); inconclusive = no clear call, values can overlap the other calls; inactive = mostly above about 0.92. The list shows a part of the results.

Test: chemical genetic growth profiling, strain panel (AID 1159580);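 note: tested at 20 µM; growth read once vehicle control cultures reached saturation at 30 °C; 1 = growth at the plate median or of vehicle wells; lower values mean less growth of the strain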
Conditions: S. cerevisiae deletion strains, growth OD

Measured: normalized growth

CCN(CC)C(=O)N1CCN(C)CC1
inactive: locus YAL021C, strain ccr4, stronger effect = lower value 0.984 | locus YAL026C, strain drs2, stronger effect = lower value 0.967 | locus YAL030W, strain snc1, stronger effect = lower value 0.967 | locus YBL061C, strain skt5, stronger effect = lower value 0.976 | locus YBR009C, strain hhf1, stronger effect = lower value 0.957 | locus YBR021W, strain FUR4, stronger effect = lower value 0.974 | locus YBR023C, strain chs3, stronger effect = lower value 0.981 | locus YBR171W, strain sec66, stronger effect = lower value 0.99 | locus YBR229C, strain ROT2, stronger effect = lower value 1.01 | locus YBR231C, strain swc5, stronger effect = lower value 0.97 | locus YBR279W, strain paf1, stronger effect = lower value 0.981 | locus YCL011C, strain gbp2, stronger effect = lower value 0.971 | locus YCL016C, strain dcc1, stronger effect = lower value 0.973 | locus YCL029C, strain bik1, stronger effect = lower value 0.999 | locus YCL069W, strain vba3, stronger effect = lower value 0.984 | locus YCR088W, strain abp1, stronger effect = lower value 0.994 | locus YDL005C, strain med2, stronger effect = lower value 0.963 | locus YDL035C, strain GPR1, stronger effect = lower value 1.04 | locus YDL040C, strain nat1, stronger effect = lower value 0.973 | locus YDL074C, strain BRE1, stronger effect = lower value 1.03 | locus YDL101C, strain DUN1, stronger effect = lower value 1.01 | locus YDL134C, strain PPH21, stronger effect = lower value 1.04 | locus YDL185W, strain tfp1, stronger effect = lower value 0.994 | locus YDL192W, strain arf1, stronger effect = lower value 1 | locus YDR001C, strain nth1, stronger effect = lower value 0.958 | locus YDR069C, strain doa4, stronger effect = lower value 0.976 | locus YDR101C, strain arx1, stronger effect = lower value 1 | locus YDR137W, strain rgp1, stronger effect = lower value 0.917 | locus YDR150W, strain NUM1, stronger effect = lower value 1.02 | locus YDR159W, strain sac3, stronger effect = lower value 0.964 | locus YDR162C, strain NBP2, stronger effect = lower value 1.02 | locus YDR195W, strain ref2 0.943 | locus YDR297W, strain sur2, stronger effect = lower value 0.979 | locus YDR318W, strain mcm21, stronger effect = lower value 1.01 | locus YDR334W, strain swr1, stronger effect = lower value 0.982 | locus YDR335W, strain msn5, stronger effect = lower value 0.95 | locus YDR388W, stronger effect = lower value 1 | locus YDR392W, strain spt3, stronger effect = lower value 0.956 | locus YDR502C, strain sam2, stronger effect = lower value 1 | locus YEL003W, strain gim4, stronger effect = lower value 0.965 | locus YEL037C, strain rad23, stronger effect = lower value 0.978 | locus YEL061C, strain CIN8 (second series), stronger effect = lower value 0.973 | locus YEL061C, strain CIN8, stronger effect = lower value 1.01 | locus YER015W, strain faa2, stronger effect = lower value 0.979 | locus YER016W, strain bim1, stronger effect = lower value 0.94 | locus YER110C, stronger effect = lower value 0.991 | locus YER111C, strain swi4, stronger effect = lower value 0.969 | locus YER155C, strain BEM2 (second series), stronger effect = lower value 0.984 | locus YER155C, strain BEM2, stronger effect = lower value 1.01 | locus YER167W, strain BCK2, stronger effect = lower value 1.01 | locus YFR010W, strain ubp6, stronger effect = lower value 0.959 | locus YGL078C, strain dbp3, stronger effect = lower value 0.997 | locus YGL086W, strain mad1, stronger effect = lower value 1.02 | locus YGL167C, strain pmr1, stronger effect = lower value 0.983 | locus YGL173C, strain kem1, stronger effect = lower value 0.986 | locus YGL227W, strain vid30, stronger effect = lower value 0.982 | locus YGL240W, strain doc1, stronger effect = lower value 0.956 | locus YGL248W, strain PDE1, stronger effect = lower value 1.01 | locus YGL253W, strain hxk2, stronger effect = lower value 0.948 | locus YGR078C, strain PAC10, stronger effect = lower value 1.02 | locus YGR135W, strain pre9, stronger effect = lower value 0.996 | locus YGR252W, strain gcn5, stronger effect = lower value 0.912 | locus YHR013C, strain ard1, stronger effect = lower value 0.942 | locus YHR027C, strain rpn1, stronger effect = lower value 0.971 | locus YHR030C, strain SLT2, stronger effect = lower value 1.02 | locus YHR079C, strain IRE1 (second series), stronger effect = lower value 0.993 | locus YHR079C, strain IRE1, stronger effect = lower value 1.02 | locus YHR094C, strain hxt1, stronger effect = lower value 1 | locus YHR129C, strain ARP1, stronger effect = lower value 1.01 | locus YHR142W, strain chs7, stronger effect = lower value 0.954 | locus YHR200W, strain rpn10, stronger effect = lower value 1 | locus YIL066C, strain RNR3, stronger effect = lower value 1.04 | locus YIL073C, strain SPO22, stronger effect = lower value 1.02 | locus YIL125W, strain kgd1, stronger effect = lower value 1 | locus YIR030C, strain dcg1, stronger effect = lower value 1.01 | locus YJL092W, strain hpr5, stronger effect = lower value 0.985 | locus YJL095W, strain BCK1 (second series), stronger effect = lower value 0.965 | locus YJL095W, strain BCK1, stronger effect = lower value 1 and 1.04 | locus YJL115W, strain asf1, stronger effect = lower value 0.946 | locus YJL129C, strain trk1, stronger effect = lower value 0.951 | locus YJL134W, strain LCB3, stronger effect = lower value 1.01 | locus YJL154C, strain vps35, stronger effect = lower value 0.983 | locus YJL164C, strain tpk1, stronger effect = lower value 0.959 | locus YJL166W, strain qcr8, stronger effect = lower value 0.999 | locus YJL168C, strain set2, stronger effect = lower value 0.992 | locus YJL187C, strain SWE1 (second series), stronger effect = lower value 1.01 | locus YJL187C, strain SWE1, stronger effect = lower value 0.973 | locus YJR043C, strain POL32, stronger effect = lower value 1.04 | locus YJR066W, strain TOR1, stronger effect = lower value 0.965
